For part of these data: Measured potencies and affinities stand elsewhere. Calls of active or inactive are those of the source.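 How the source made its calls, unless noted: active means calcium signal ratio cut to more than 3 SD under the fully stimulated control mean yet still positive, in both repeats and the primary screen; inactive means the rest.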
Assays:
[1] = tested on: TRPC4 beta (transient receptor potential cation channel C4), mouse; assay: activators of mouse TRPC4 channel, confirmation, cell-based, Fluo4 calcium, HEK293 TRPC4beta/mu-opioid, duplicates, 10 µM (AID 2426;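 active means fluorescence ratio normalized to control raised more than 50% in primary screen plus both repeat runs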); conditions: Fluo4 calcium fluorescence, at 10 µM; hits give high values
[2] = tested on: transient receptor potential cation channel C4 beta (TRPC4), mouse; assay: activators of mouse TRPC4 channel, confirmation, cell-based, second round, Fluo4, HEK293 TRPC4beta/mu-opioid, 1 µM (AID 2461;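 active means primary screen active and over 50% activation in each of two duplicate runs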); conditions: Fluo4 calcium fluorescence, at 1 µM; hits give high values
[3] = tested on: TRPC4 (transient receptor potential cation channel C4 beta), mouse; assay: positive allosteric modulators of mouse TRPC4, confirmation, cell-based, second round, Fluo-4, HEK293 TRPC4beta/mu-opioid, 1 µM (AID 2554;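 active means primary screen hit whose fluorescence ratio, in both repeats, exceeds the weak agonist control mean by 3 SD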); conditions: DAMGO EC20, Fluo-4 calcium flux, at 1 µM; hits give high values
[4] = tested on: TRPC4 beta (transient receptor potential cation channel C4), mouse; assay: positive allosteric modulators of mouse TRPC4, confirmation, cell-based, Fluo-4, HEK293 TRPC4beta/mu-opioid (AID 2555;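 active means primary screen hit whose calcium fluorescence ratio, in both repeats, exceeds the weak agonist control mean by 3 SD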); conditions: DAMGO EC20, Fluo-4 calcium flux, at 10 µM; hits give high values
[5] = molecular target: Short transient receptor potential channel 4 (Mus musculus) (UniProt Q9QUQ5); assay: inhibitors of mouse TRPC4 channel, confirmation, cell-based, Fluo4, HEK293 TRPC4beta/mu-opioid (AID 2636;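 active means calcium signal cut by more than 3 SD below the full-agonist control yet still positive, in both repeats and the earlier primary screen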); conditions: DAMGO, Fluo4 calcium flux, at 10 µM; hits give high values
[6] = molecular target: Short transient receptor potential channel 4 (Mus musculus) (UniProt Q9QUQ5); assay: inhibitors of mouse TRPC4 channel, confirmation, cell-based, second round, Fluo4, HEK293 TRPC4beta/mu-opioid, 1 µM (AID 2637); conditions: Fluo4 calcium flux, DAMGO, at 1 µM; hits give high values
[7] = molecular target: Short transient receptor potential channel 4 (Mus musculus) (UniProt Q9QUQ5); assay: mouse TRPC4 channel activators, dose response, cell-based, HEK293 TRPC4/mu-opioid, Fluo-4 calcium (AID 434937;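 active means primary screen activator hit with a dose response curve and TRPC4 channel activation at any tested dose; inactive means no activation, no dose response, or not a primary hit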)
[8] = molecular target: Short transient receptor potential channel 4 (Mus musculus) (UniProt Q9QUQ5); assay: TRPC4 positive allosteric modulators, dose response, cell-based, HEK293 TRPC4/mu-opioid, Fluo-4 calcium, EC20 DAMGO (AID 434941;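 active means earlier screen potentiator hit that boosts the TRPC4 ion channel at some dose, with a dose response; inactive means no potentiation, no dose response, or not a prior hit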;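 further: calcium entry triggered by an EC20 dose of DAMGO at the co-expressed mu-opioid receptor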)
[9] = molecular target: Short transient receptor potential channel 4 (Mus musculus) (UniProt Q9QUQ5); assay: mouse TRPC4 channel inhibitors, dose response, cell-based, HEK293 TRPC4/mu-opioid, Fluo-4 calcium (AID 434942;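 active means primary screen inhibitor hit that blocks the TRPC4 channel at some tested dose, yielding a dose curve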)
[10] = molecular target: Short transient receptor potential channel 6 (Mus musculus) (UniProt Q61143); assay: inhibition of mouse TRPC6 channel, confirmation, selectivity assay for TRPC4 inhibitor project, cell-based, HEK293, membrane potential dye, duplicate (AID 434948;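 active means active in primary screen and both duplicates, each dropping signal beyond three positive-control SD with fluorescence still positive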); conditions: HEK293 TRPC6, membrane potential dye fluorescence, at 10 µM, stimulated with maximal-effect acetylcholine; hits give high values
[11] = molecular target: Short transient receptor potential channel 6 (Mus musculus) (UniProt Q61143); assay: activation of mouse TRPC6 channel, confirmation, selectivity assay for TRPC4 activator project, cell-based, HEK293, membrane potential dye, duplicate (AID 434950;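 active means membrane potential signal rise above negative control mean plus 3 SD in both duplicates, also active in the earlier TRPC4 screen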); conditions: HEK293 TRPC6, membrane potential fluorescence, at 10 µM; hits give high values
[12] = molecular target: Short transient receptor potential channel 6 (Mus musculus) (UniProt Q61143); assay: TRPC6 potentiation by TRPC4 potentiator hits, confirmation, selectivity assay for TRPC4 potentiator project, HEK293 cells, membrane potential dye, duplicate (AID 434952;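 active means compound raising the membrane signal above positive-control mean plus 3 SD in both repeats, and a primary screen hit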); conditions: HEK293 TRPC6, membrane potential dye fluorescence, at 10 µM, maximal acetylcholine added after compound; hits give high values
[13] = molecular target: Short transient receptor potential channel 4 (Mus musculus) (UniProt Q9QUQ5); assay: calcium flux activators in TRPC4/5HT1a cells, counter-screen for TRPC4 activator project, cell-based, second counter screen, HEK293 TRPC4/5HT1a, Fluo-4 (AID 434977;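 active means calcium signal rise above buffer-control mean plus 5 SD in both duplicates, and also a hit in the primary screen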); conditions: Fluo-4 calcium flux, at 10 µM; hits give high values
[14] = calcium flux inhibitors in TRPC4/5HT1a cells, confirmation, counter-screen for TRPC4 inhibitor project, cell-based, second counter screen, HEK293 TRPC4/5HT1a, Fluo-4 (AID 434978;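 active means primary screen active whose calcium signal fell more than 3 SD beyond the full-serotonin control mean in both duplicate plates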;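 further: serotonin given first at submaximal then at maximal dose after compound preincubation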); conditions: Fluo-4 calcium flux, at 10 µM, serotonin added to trigger calcium flux; hits give high values
[15] = tested on: TRPC4 (mouse), co-expressed with 5HT1a in HEK293; assay: calcium flux potentiators in TRPC4/5HT1a cells, confirmation, counter-screen for TRPC4 potentiator project, cell-based, second counter screen, HEK293 TRPC4/5HT1a, Fluo-4 (AID 434979;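 active means signal rise over 3 SD above mean of control wells given weak agonist, in both repeats and first screen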); conditions: Fluo-4 calcium flux, at 10 µM, serotonin added at its EC20 dose; hits give high values
[16] = calcium flux activation in mu-opioid HEK293 cells, confirmation, counter-screen for TRPC4 activator project, cell-based, HEK293 mu-opioid receptor line (AID 449723;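 active means hit in primary screen, with calcium signal over 5 SD above buffer well mean in both duplicates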;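 further: counter screen cells carry the mu-opioid receptor alone and lack TRPC4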); conditions: Fluo-4 calcium fluorescence, at 10 µM; hits give high values
[17] = calcium flux enhancement in mu-opioid HEK293 cells, confirmation, counter-screen for TRPC4 allosteric potentiator project, cell-based, HEK293 mu-opioid receptor line (AID 449724;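 active means calcium signal rise more than 3 SD above the low-dose agonist control mean, in both duplicate plates and the primary screen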); conditions: Fluo-4 calcium flux, at 10 µM, compound added before EC20 DAMGO stimulus; hits give high values

Sequence of Short transient receptor potential channel 4 (Mus musculus) (Q9QUQ5 whole entry, looked up): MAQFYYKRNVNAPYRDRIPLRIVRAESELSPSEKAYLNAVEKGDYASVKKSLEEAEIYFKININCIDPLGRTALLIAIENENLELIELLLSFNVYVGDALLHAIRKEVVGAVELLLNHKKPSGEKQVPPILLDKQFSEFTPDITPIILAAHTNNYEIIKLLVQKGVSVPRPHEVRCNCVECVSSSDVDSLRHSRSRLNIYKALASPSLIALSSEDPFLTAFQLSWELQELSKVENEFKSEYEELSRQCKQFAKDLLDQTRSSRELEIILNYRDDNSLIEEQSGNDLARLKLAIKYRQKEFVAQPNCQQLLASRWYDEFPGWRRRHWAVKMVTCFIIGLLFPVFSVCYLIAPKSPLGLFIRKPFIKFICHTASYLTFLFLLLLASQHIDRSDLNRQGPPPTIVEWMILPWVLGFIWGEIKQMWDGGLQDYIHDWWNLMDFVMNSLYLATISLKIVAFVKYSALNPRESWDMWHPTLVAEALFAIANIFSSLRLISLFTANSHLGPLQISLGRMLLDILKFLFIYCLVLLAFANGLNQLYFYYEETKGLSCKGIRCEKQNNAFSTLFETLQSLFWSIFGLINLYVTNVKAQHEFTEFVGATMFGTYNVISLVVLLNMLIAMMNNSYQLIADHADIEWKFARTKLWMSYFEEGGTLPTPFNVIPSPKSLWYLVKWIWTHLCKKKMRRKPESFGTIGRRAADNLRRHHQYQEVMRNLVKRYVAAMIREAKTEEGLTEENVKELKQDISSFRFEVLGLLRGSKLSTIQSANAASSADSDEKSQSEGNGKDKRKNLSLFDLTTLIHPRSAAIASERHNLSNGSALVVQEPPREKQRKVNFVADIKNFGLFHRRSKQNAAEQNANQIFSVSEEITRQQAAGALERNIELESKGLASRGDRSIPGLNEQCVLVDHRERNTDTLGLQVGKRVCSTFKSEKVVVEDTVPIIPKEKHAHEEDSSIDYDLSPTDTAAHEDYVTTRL
Sequence of Short transient receptor potential channel 6 (Mus musculus) (Q61143 whole entry, looked up): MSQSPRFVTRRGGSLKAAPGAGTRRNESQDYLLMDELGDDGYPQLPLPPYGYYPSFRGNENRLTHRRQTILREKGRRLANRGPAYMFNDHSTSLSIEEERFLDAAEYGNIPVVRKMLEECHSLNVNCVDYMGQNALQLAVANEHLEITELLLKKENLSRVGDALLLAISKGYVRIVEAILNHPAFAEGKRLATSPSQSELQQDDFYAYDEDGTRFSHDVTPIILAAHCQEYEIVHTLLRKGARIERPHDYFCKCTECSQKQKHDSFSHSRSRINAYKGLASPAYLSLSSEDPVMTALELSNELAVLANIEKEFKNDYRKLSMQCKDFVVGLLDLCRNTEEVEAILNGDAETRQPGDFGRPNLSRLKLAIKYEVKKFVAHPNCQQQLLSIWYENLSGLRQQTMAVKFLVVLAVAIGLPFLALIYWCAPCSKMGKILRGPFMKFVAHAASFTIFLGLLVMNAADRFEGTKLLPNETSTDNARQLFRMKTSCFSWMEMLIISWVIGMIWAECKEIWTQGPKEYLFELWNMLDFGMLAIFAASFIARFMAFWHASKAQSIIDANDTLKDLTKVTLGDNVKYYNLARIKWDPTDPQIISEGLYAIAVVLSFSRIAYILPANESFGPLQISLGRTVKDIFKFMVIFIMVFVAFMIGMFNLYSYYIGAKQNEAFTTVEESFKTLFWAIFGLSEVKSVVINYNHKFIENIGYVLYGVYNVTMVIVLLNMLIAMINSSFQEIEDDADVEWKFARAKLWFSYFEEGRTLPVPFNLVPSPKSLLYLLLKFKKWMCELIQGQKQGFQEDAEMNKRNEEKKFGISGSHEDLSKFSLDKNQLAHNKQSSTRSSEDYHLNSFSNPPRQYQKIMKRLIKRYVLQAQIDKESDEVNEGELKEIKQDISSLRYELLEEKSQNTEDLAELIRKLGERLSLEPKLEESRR

CCCn1c(N2CCN(S(=O)(=O)Cc3ccccc3)CC2)nc2ccccc21
outcome [1]: inactive | outcome [2]: inactive | outcome [3]: inactive | potentiation [4]: 11% (active) | outcome [5]: inactive | outcome [6]: inactive | outcome [7]: inactive | outcome [8]: inactive | outcome [9]: inactive | outcome [10]: inactive | outcome [11]: inactive | outcome [12]: inactive | outcome [13]: inactive | outcome [14]: inactive | potentiation [15]: 22.3% (active) | outcome [16]: inactive | outcome [17]: inactive

Cc1ccnc(NC(=O)COC(=O)C23CC4CC(CC(C4)C2)C3)n1
outcome [1]: inactive | outcome [2]: inactive | outcome [3]: inactive | potentiation [4]: 128% (active) | outcome [5]: inactive | outcome [6]: inactive | outcome [7]: inactive | outcome [8]: inactive | outcome [9]: inactive | outcome [10]: inactive | outcome [11]: inactive | outcome [12]: inactive | outcome [13]: inactive | outcome [14]: inactive | potentiation [15]: 104% (active) | outcome [16]: inactive | outcome [17]: inactive

CC(C)(C)c1ccc(-c2nnc3sc(-c4ccccn4)nn23)cc1
outcome [1]: inactive | outcome [2]: inactive | outcome [3]: inactive | potentiation [4]: 68% (active) | outcome [5]: inactive | outcome [6]: inactive | outcome [7]: inactive | outcome [8]: inactive | outcome [9]: inactive | outcome [10]: inactive | outcome [11]: inactive | outcome [12]: inactive | outcome [13]: inactive | outcome [14]: inactive | outcome [15]: inactive | outcome [16]: inactive | outcome [17]: inactive

COc1ccc(-c2cc(C(F)(F)F)nc(N3CCN(C)CC3)n2)cc1
outcome [1]: inactive | outcome [2]: inactive | outcome [3]: inactive | outcome [4]: inactive | outcome [5]: inactive | outcome [6]: inactive | outcome [7]: inactive | outcome [8]: inactive | outcome [9]: inactive | outcome [10]: inactive | outcome [11]: inactive | outcome [12]: inactive | outcome [13]: inactive | outcome [14]: inactive | potentiation [15]: 14.5% (active) | outcome [16]: inactive | outcome [17]: inactive

Oc1c(Br)cc(Br)c(/C=N/n2c(-c3ccccc3)n[nH]c2=S)c1Br
outcome [1]: inactive | outcome [2]: inactive | outcome [3]: inactive | potentiation [4]: 18% (active) | outcome [5]: inactive | outcome [6]: inactive | outcome [7]: inactive | outcome [8]: inactive | outcome [9]: inactive | outcome [10]: inactive | outcome [11]: inactive | outcome [12]: inactive | outcome [13]: inactive | outcome [14]: inactive | outcome [15]: inactive | outcome [16]: inactive | outcome [17]: inactive

C/C(N)=C(/C#N)C(=O)COC(=O)C1CCC(C(C)(C)C)CC1 (stereo not given)
outcome [1]: inactive | outcome [2]: inactive | outcome [3]: inactive | outcome [4]: inactive | outcome [5]: inactive | outcome [6]: inactive | outcome [7]: inactive | outcome [8]: inactive | outcome [9]: inactive | outcome [10]: inactive | outcome [11]: inactive | outcome [12]: inactive | outcome [13]: inactive | outcome [14]: inactive | outcome [15]: inactive | outcome [16]: inactive | outcome [17]: inactive

Oc1c(Br)cc(C2N=C(c3ccccc3Cl)NO2)cc1Br (stereo not given)
outcome [1]: inactive | outcome [2]: inactive | outcome [3]: inactive | outcome [4]: inactive | outcome [5]: inactive | outcome [6]: inactive | outcome [7]: inactive | outcome [8]: inactive | outcome [9]: inactive | outcome [10]: inactive | outcome [11]: inactive | outcome [12]: inactive | outcome [13]: inactive | outcome [14]: inactive | outcome [15]: inactive | outcome [16]: inactive | outcome [17]: inactive

CC(=O)N1CC(c2ccccc2)C(c2ccc(Cl)cc2)=N1 (stereo not given)
outcome [1]: inactive | outcome [2]: inactive | outcome [3]: inactive | outcome [4]: inactive | outcome [5]: inactive | outcome [6]: inactive | outcome [7]: inactive | outcome [8]: inactive | outcome [9]: inactive | outcome [10]: inactive | outcome [11]: inactive | outcome [12]: inactive | outcome [13]: inactive | outcome [14]: inactive | outcome [15]: inactive | outcome [16]: inactive | outcome [17]: inactive

CC(C)CCn1c(Sc2nc3ccccc3o2)nc2c1c(=O)[nH]c(=O)n2C
outcome [1]: inactive | outcome [2]: inactive | outcome [3]: inactive | potentiation [4]: 13% (active) | outcome [5]: inactive | outcome [6]: inactive | outcome [7]: inactive | outcome [8]: inactive | outcome [9]: inactive | outcome [10]: inactive | outcome [11]: inactive | outcome [12]: inactive | outcome [13]: inactive | outcome [14]: inactive | potentiation [15]: 45% (active) | outcome [16]: inactive | outcome [17]: inactive

COc1cc2nc(=S)n3[nH]c(CCn4nc(C)cc4C)nc3c2cc1OC
outcome [1]: inactive | outcome [2]: inactive | outcome [3]: inactive | outcome [4]: inactive | outcome [5]: inactive | outcome [6]: inactive | outcome [7]: inactive | outcome [8]: inactive | outcome [9]: inactive | outcome [10]: inactive | outcome [11]: inactive | outcome [12]: inactive | outcome [13]: inactive | outcome [14]: inactive | outcome [15]: inactive | outcome [16]: inactive | outcome [17]: inactive

O=C1CC2(CCN(S(=O)(=O)c3ccccc3)CC2)Oc2ccccc21
outcome [1]: inactive | outcome [2]: inactive | outcome [3]: inactive | potentiation [4]: 52% (active) | outcome [5]: inactive | outcome [6]: inactive | outcome [7]: inactive | outcome [8]: inactive | outcome [9]: inactive | outcome [10]: inactive | outcome [11]: inactive | outcome [12]: inactive | outcome [13]: inactive | outcome [14]: inactive | potentiation [15]: 28.7% (active) | outcome [16]: inactive | outcome [17]: inactive

Cc1cccc(Cn2c(=O)c3c(nc4n3CCCN4Cc3ccccc3)n(C)c2=O)c1
outcome [1]: inactive | outcome [2]: inactive | potentiation [3]: 14% (active) | potentiation [4]: 120% (active) | outcome [5]: inactive | outcome [6]: inactive | outcome [7]: inactive | outcome [8]: inactive | outcome [9]: inactive | outcome [10]: inactive | outcome [11]: inactive | outcome [12]: inactive | outcome [13]: inactive | outcome [14]: inactive | potentiation [15]: 75.2% (active) | outcome [16]: inactive | outcome [17]: inactive

CCNC(=S)N/N=C/c1cc(C)n(-c2ccc(Cl)cc2)c1C
outcome [1]: inactive | outcome [2]: inactive | outcome [3]: inactive | potentiation [4]: 19% (active) | outcome [5]: inactive | outcome [6]: inactive | outcome [7]: inactive | outcome [8]: inactive | outcome [9]: inactive | outcome [10]: inactive | outcome [11]: inactive | outcome [12]: inactive | outcome [13]: inactive | outcome [14]: inactive | potentiation [15]: 17.3% (active) | outcome [16]: inactive | outcome [17]: inactive

COc1ccc(-n2ncc3c(N4CCc5ccccc54)ncnc32)cc1
outcome [1]: inactive | outcome [2]: inactive | outcome [3]: inactive | outcome [4]: inactive | outcome [5]: inactive | outcome [6]: inactive | outcome [7]: inactive | outcome [8]: inactive | outcome [9]: inactive | outcome [10]: inactive | outcome [11]: inactive | outcome [12]: inactive | outcome [13]: inactive | outcome [14]: inactive | outcome [15]: inactive | outcome [16]: inactive | outcome [17]: inactive

CCOP(=O)(OCC)c1nc(-c2ccc(Cl)cc2Cl)oc1N1CCCCC1
outcome [1]: inactive | outcome [2]: inactive | outcome [3]: inactive | outcome [4]: inactive | outcome [5]: inactive | outcome [6]: inactive | outcome [7]: inactive | outcome [8]: inactive | outcome [9]: inactive | outcome [10]: inactive | outcome [11]: inactive | outcome [12]: inactive | outcome [13]: inactive | outcome [14]: inactive | potentiation [15]: 54.2% (active) | outcome [16]: inactive | outcome [17]: inactive

Reference: PubChem BioAssay
